# According to ChEMBL document CHEMBL1961873, “Compounds: GSK PKIS; Assays: Nanosyn kinase panel” (2012):
# Biological target: T1, Ephrin type-B receptor 2 (Homo sapiens) (UniProt P29323)
# T1 sequence (whole entry): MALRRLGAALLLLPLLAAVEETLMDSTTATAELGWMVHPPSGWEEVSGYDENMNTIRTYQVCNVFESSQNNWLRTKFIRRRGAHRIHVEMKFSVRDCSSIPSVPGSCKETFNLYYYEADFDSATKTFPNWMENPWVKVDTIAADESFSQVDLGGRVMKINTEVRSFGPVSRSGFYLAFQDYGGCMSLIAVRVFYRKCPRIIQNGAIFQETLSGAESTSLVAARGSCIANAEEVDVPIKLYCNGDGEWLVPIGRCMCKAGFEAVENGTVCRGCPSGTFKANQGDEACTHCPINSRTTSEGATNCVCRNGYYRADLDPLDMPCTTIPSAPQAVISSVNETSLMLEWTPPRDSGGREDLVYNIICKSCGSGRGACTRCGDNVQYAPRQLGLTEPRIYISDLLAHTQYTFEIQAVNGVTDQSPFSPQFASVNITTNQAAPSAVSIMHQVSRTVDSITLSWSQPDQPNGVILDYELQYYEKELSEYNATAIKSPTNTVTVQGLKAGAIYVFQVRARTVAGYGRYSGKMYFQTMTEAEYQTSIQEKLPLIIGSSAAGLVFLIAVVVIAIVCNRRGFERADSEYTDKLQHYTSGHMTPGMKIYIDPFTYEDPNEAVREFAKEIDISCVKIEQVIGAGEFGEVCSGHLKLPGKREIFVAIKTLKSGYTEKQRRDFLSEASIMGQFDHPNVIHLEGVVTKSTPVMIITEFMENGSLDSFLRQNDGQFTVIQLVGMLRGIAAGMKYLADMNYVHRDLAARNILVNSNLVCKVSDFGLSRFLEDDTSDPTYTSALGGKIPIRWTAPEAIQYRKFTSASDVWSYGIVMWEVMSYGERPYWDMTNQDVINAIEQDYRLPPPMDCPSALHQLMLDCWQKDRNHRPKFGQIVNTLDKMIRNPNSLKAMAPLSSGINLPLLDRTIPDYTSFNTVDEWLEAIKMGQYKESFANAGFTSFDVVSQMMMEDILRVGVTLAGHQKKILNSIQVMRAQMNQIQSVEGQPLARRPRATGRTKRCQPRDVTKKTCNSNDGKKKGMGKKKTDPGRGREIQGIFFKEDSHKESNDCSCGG
# Conditions: at 1 µM
row,SMILES,inhibition [%]
1,CN(C)C(=O)O[C@@H]1CN[C@@H](C#Cc2cc3ncnc(Nc4ccc(OCc5cccc(F)c5)c(Cl)c4)c3s2)C1,-1.82
2,N#Cc1c(NC(=O)c2ccccc2F)sc2c1CCCC2,-0.34
3,Cc1ccc2c(-c3ccnc(Nc4ccc5c(c4)OCCO5)n3)c(-c3ccc(C(F)(F)F)cc3)nn2n1,1.37
4,COc1cccc(-n2nc(C)c3c(N/N=C(\C)c4ccncc4)ncnc32)c1,3.31
5,NS(=O)(=O)c1ccc(N/N=C2\C(=O)Nc3ccc(Cl)cc32)cc1,6.46
6,CCOc1nccc2c1nc(-c1nonc1N)n2CC,13.1
7,Cc1ccc(C(=O)NC2CC2)cc1-c1ccc2[nH]ncc2c1,-4.6
8,c1ccc(Nc2ncc(-c3ccccc3)o2)cc1,12.9
9,Cc1cc(Cl)cc2c1NC(=O)C2=NNc1ccc(S(N)(=O)=O)cc1,1.31
10,O=C1Nc2ccccc2/C1=C/Nc1ccc2[nH]c(=O)[nH]c2c1,20.6
11,Nc1nccc(-c2c(-c3ccc(F)cc3)ncn2CCCN2CCOCC2)n1,7.41
12,[O-][S+]1CCN(Cc2ccc(-c3ccc4ncnc(Nc5ccc(OCc6ccccc6)c(Cl)c5)c4c3)o2)CC1,5.17
13,NS(=O)(=O)c1cccc(-c2cc3ccncc3cc2OCc2ccccc2)c1,9.74
14,CCCN1CCCC(c2ccc(Nc3nc(Nc4cc(F)ccc4C(N)=O)c4cc[nH]c4n3)c(OC)c2)C1 (stereo not drawn),15.8
15,OCc1ccc(-c2nc(-c3ccccn3)c(-c3ccc4c(c3)OCO4)[nH]2)cc1,11.4
16,COc1ccc(-c2nn3ncccc3c2-c2ccnc(Nc3cccc(C(F)(F)F)c3)n2)cc1,6.69
17,O=C1Nc2ccc(-c3cccnc3)cc2C1=Cc1cc(Br)c(O)c(Br)c1,11

row,SMILES,inhibition [%]
1,CN(C)c1cc2c(Nc3ccc4c(cnn4Cc4ccccc4)c3)ncnc2cn1,0.46
2,CCS(=O)(=O)c1ccc(OC)c(Nc2nccc(N(C)c3ccc4c(C)n[nH]c4c3)n2)c1,43.6
3,COC(=O)c1cncc(/C=C/c2c(C)cc(O)cc2C)c1,56.4
4,O=S(=O)(CCOCc1ccc(-c2ccc3ncnc(Nc4ccc(OCc5cccc(F)c5)c(Cl)c4)c3c2)o1)c1ccccc1,6.76
5,O=C(Nc1ccc(Oc2ccc3[nH]c(NC(=O)c4ccco4)nc3c2)cc1)Nc1cc(C(F)(F)F)ccc1F,78.3
6,Cc1cc(-c2ccccn2)cc(C)c1/C=C/c1cncc(-c2nn[nH]n2)c1,12.8
7,Cc1cc(O)cc(C)c1/C=C/c1cncc(C(=O)N(C)C)c1,22.5
8,CN(C)CCCn1c(-c2nonc2N)nc2cnccc21,5.68
9,CCn1c(-c2nonc2N)nc2c(C#CC(C)(C)O)nc(OCCNC)cc21,8.26
10,Cc1ccc2c(c1)/C(=N/Nc1ccc(S(N)(=O)=O)cc1)C(=O)N2,-1.87
11,Cc1ccc2c(-c3ccnc(Nc4cccc(C(F)(F)F)c4)n3)c(-c3ccccc3)nn2n1,51.7
12,FC(F)(F)c1ccc(-c2nn3ncccc3c2-c2ccnc(Nc3ccc4c(c3)OCCO4)n2)cc1,36.7
13,Cc1ccc(Nc2ccnc(Nc3cccc(C(N)=O)c3)n2)cc1O,38.6
14,COc1cc2ncnc(Nc3ccc4c(cnn4Cc4ccccc4)c3)c2cc1OC,7.52
15,Cc1nc(-c2ccccc2)n2nc(NCCCN3CCOCC3)ncc12,7.29
16,COc1ccc2ncnc(Nc3ccc(OCc4ccccc4)cc3)c2c1,6.18
